# Results from ChEMBL document CHEMBL3988442, “University of Dundee, Small-Polar-MMV Screening Library” (2021).
# The whole screen tested about 53,000 compounds, of which about 900 (1.7%) showed an effect of 50% or more. The sample as a whole holds a higher share of strong results than the screen did.
# Test system: Mycobacterium tuberculosis
# Experiment: Cornell - Phenotypic assay to identify agents that inhibit growth of Mycobacterium tuberculosis
# Assay type: functional
# Set-up: scale not given: direction of the effect not stated beside the values
# Conditions: 10 mM as filed; unlikely as a test dose
row,Structure (SMILES),Percent Effect [%]
1,Cc1cccc(CN2CCCCC23CCNC3)n1.O=C(O)C(F)(F)F.O=C(O)C(F)(F)F (stereo unspecified),9.569
2,Cc1ccccc1C1CCCN1Cc1ccc(S(=O)(=O)N(C)C)o1 (stereo unspecified),23.54
3,Cc1ccc(C(=O)NCc2ccnc(C3CCCOC3)n2)s1 (stereo unspecified),2.557
4,c1ccc(Cn2cccn2)c(CNCC2CNc3ccnn3C2)c1 (stereo unspecified),-42.61
5,COc1ccc(CN2CCC(CO)(Cc3ccc(Cl)cc3)CC2)c(O)c1,23.78
6,CC(C)n1ccc(-c2cc(C(=O)NC3CC3)c3ccccn23)n1,-20.13
7,COc1ccc(OC)c(C2CC(=O)Nc3nc(N4CCOCC4)sc32)c1 (stereo unspecified),77.37
8,CCc1ccc(C(COC)NC(=O)c2ccc(C(N)=O)cc2)o1 (stereo unspecified),17.07
9,COC(=O)Cn1nc(-c2ccccc2F)ccc1=O,-14.4
10,NC(=O)C1CCCN(c2ccc(CNC(=O)c3csnn3)cc2)C1 (stereo unspecified),-20.12
11,CN(C)CC1(O)CCN(C(=O)Cc2ccc3c(c2)CCC3)C1 (stereo unspecified),59.81
12,Cc1ccc(-c2nc(CN3CCC(N4CCNC4=O)CC3)co2)cc1,0.5995
13,COCc1noc(CN2C[C@H](NS(C)(=O)=O)[C@@H](C3CC3)C2)n1,15.5
14,CN(CCc1nccs1)C(=O)CC1(O)CCCCC1,19.59
15,CC(C)c1cc(C(=O)N2CCN(c3ccc(F)c(Cl)c3)CC2)n(C)n1,54.92
16,Cc1cc2nc(O)c(O)nc2cc1S(=O)(=O)NC1CC1,1.29
17,CCC1CCCCCN1C(=O)c1cc(C#N)c(SC)[nH]c1=O (stereo unspecified),-5.356
18,N#CCc1ccc(NC(=O)CNc2ccc(Br)cc2F)cc1,10.15
19,Cc1nc(CN2CCC3(C2)CN(C(=O)c2ccc[nH]2)C3)cs1,9.497
20,COCc1cc(N2CCN(C3CCCCC3)CC2)n2nccc2n1,6.435
21,CCN1CCCN(S(=O)(=O)c2cnc3onc(C)c3c2)CC1,44.95
22,CN(Cc1nnc(C2CC2)n1C)C1CCN(Cc2ccon2)C1 (stereo unspecified),-5.558

row,Structure (SMILES),Percent Effect [%]
1,Br.O=C(O)c1csc(NCCc2ccccc2)n1,71.03
2,COc1c(Br)c(C(=O)NC2CC2)nn1C,20.51
3,N#Cc1ccc(S(=O)(=O)N2CC(CC(=O)O)c3ccccc32)cc1 (stereo unspecified),19.47
4,Cc1ncc(-c2ccccn2)c(CCNC(=O)C2CCCC2)n1,-18.28
5,CCN1CC(CN(C)c2cc(C)nc(N)n2)Oc2ccccc21 (stereo unspecified),100.1
6,CO[C@H]1CCN(c2nnc(C)s2)C[C@@H]1Cc1cccc(C)c1.O=C(O)C(F)(F)F,15.98
7,O[C@@H]1CN(c2nc3ccccc3s2)CC[C@H]1c1ccc2c(c1)OCO2,18.1
8,c1ccc(-c2nc(CNCCn3cccn3)cs2)cc1,46.8
9,CN(Cc1noc(C(C)(C)C)n1)Cc1ccccc1N1CCCCC1,2.184
10,c1cc(-c2ccc3c(c2)C2(CC3)CCN(c3nncs3)CC2)ccn1,26.32
11,O=C(O)C(F)(F)F.c1ccc(CN2CCc3ncnc(-c4ccsc4)c3CC2)nc1,15.9
12,CN(C)CCN1C(=O)CCC12CCCN(C(=O)c1cccnc1)CC2.O=C(O)C(F)(F)F.O=C(O)C(F)(F)F (stereo unspecified),28.27
13,CSc1nsc(SCC(=O)c2cc3c(cc2Cl)NC(=O)C3)n1,71.22
14,CCn1nccc1CN(C)c1nc(N)nc2c1nc(C)n2C,-2.939
15,CCc1nnc(NC(=O)c2c3c(nn2C2CCS(=O)(=O)C2)CCC3)s1 (stereo unspecified),-18.44
16,CCCn1nccc1C(=O)Nc1nc(C)c(C)s1,63.52
17,CS(=O)(=O)N1CCC(CNC(=O)c2cnccn2)CC1,-29.61
18,Cc1ccc(N2N=C(C(=O)NCC3CC3)S(=O)(=O)c3cccnc32)cc1,11.26
19,Cc1nonc1CNC(=O)C(C)Oc1ccccc1F (stereo unspecified),47.11
20,O=C(c1nc(Cc2c[nH]c3ccccc23)no1)N1CCCCC1,-4.941
21,N#Cc1ccc(N2CCC3(CCC(=O)N3CCN3CCCC3)CC2)nc1.O=C(O)C(F)(F)F.O=C(O)C(F)(F)F,3.156
22,Cc1cc(N2CCC(Cc3ccccc3)CC2)nc(-c2ccncc2)n1,82.9

row,Structure (SMILES),Percent Effect [%]
1,COc1cc(C(=O)N2CC(Oc3ccccc3Cl)C2)ccn1,25.67
2,COc1cccc2cc(CNCc3ccnc(N4CCCCC4)c3)oc12,60.34
3,NC(=O)N1CCC(C(=O)NC2CCc3nccn3C2)CC1 (stereo unspecified),-11.45
4,O=C(Nc1cccc(C(F)(F)F)c1)N1CCN(CCn2ccnc2)CC1,98.5
5,Cc1cs/c(=N\C(=O)c2c3c(nc4onc(C)c24)CCC3)[nH]1,37.19
6,Nc1ncc(-c2ccc(C(F)(F)F)cc2)c(C2CCCNC2)n1 (stereo unspecified),50.32
7,CN(C(=O)Cc1cccs1)C1CCN(c2ccccn2)CC1,-44.78
8,CCOCC(O)CN1CCN(C(=O)c2ccc(N(C)C)nc2)CC1 (stereo unspecified),18.97
9,CC(Nc1ccc(Br)cc1)c1nc(C2CC2)no1 (stereo unspecified),54.33
10,CC1N(c2cnn(C)c2)C(=O)COC12CCN(Cc1ccco1)CC2.O=C(O)C(F)(F)F (stereo unspecified),2.626
11,COc1cccc(CNC(=O)c2ccccc2-n2cnc(CN)c2)c1,-31.51
12,CCn1ccnc1CN1CCN(C(C)C(=O)N2CCCC2)CC1 (stereo unspecified),-13
13,O=C(Nc1nc2c(s1)CN(S(=O)(=O)C1CC1)CC2)c1ccc(Cl)s1,7.24
14,O[C@@H]1C[C@H]2CN(Cc3ccccc3)[C@H](Cc3ccccc3)CN2C1,7.945
15,Cc1noc([C@]23COC[C@H]2CN(C(=O)COC2CCCC2)C3)n1,1.713
16,CCc1ccc(C(=O)NCCNc2ncccn2)cc1,-25.5
17,CC(C)NC(=O)c1csc(NC2CC2)n1,29.51
18,CCNC(=O)c1cn2cc(-c3ccccc3Cl)n(CC3CC3)c(=O)c2n1,93.59
19,CCOC1CCN(C(=O)c2c(Cl)c3ccccc3n2C)CC1,55.05
20,COCCC1(CNC(=O)Nc2ccc(-n3nccn3)cc2)CCC1,32.79
21,CCCN1CCN(Cc2cc(Cl)cc(Cl)c2)[C@H]2CS(=O)(=O)C[C@H]21,-17.23
22,Cc1ccc(C)n1-c1ccc(C(=O)NCCNc2ncccn2)cc1,76.43

row,Structure (SMILES),Percent Effect [%]
1,O=C(CCn1ccc2ccc(Cl)cc21)NCc1ccc(C(=O)O)cc1,28.36
2,Cc1ccc(S(=O)(=O)NC(=O)c2c(C)noc2C(C)C)cc1C,26.09
3,Cn1nc(C2CN(S(C)(=O)=O)C2)c2nccnc21,-1.799
4,CC(C)c1cc(CN(C)C(=O)CN2CCNC2=O)no1,-1.518
5,c1ccc(CNc2ccccc2N2CCCC2)nc1,18.15
6,Cc1ncc(-c2ccnc(NCCc3ccc(F)cc3)n2)c(=O)[nH]1,-5.112
7,CC(C)c1nn(C)c(N(C)C)c1CNC1CCN(CC2CC2)CC1,58.14
8,Cc1noc(NC(=O)c2ccc(F)cc2)n1,2.649
9,O=C(CC1CCN(c2cccnn2)CC1)NCCO,12.72
10,CCCNC(=O)Nc1ccc2c(c1)N(S(=O)(=O)CC)CC2,11.66
11,COc1ccc([C@@H]2CN(Cc3ccncc3)C[C@H]2c2cc[nH]n2)cc1.O=C(O)CC(O)(CC(=O)O)C(=O)O,34.94
12,Cc1cnn(Cc2ccc(NC(=O)N[C@@H]3C=C[C@H](CO)C3)cc2)c1,20.48
13,CC(C)CN1Cc2nc(N)ncc2C1=O,0.3963
14,Cc1nccc(-c2cccc(NCC(=O)N3CCOCC3)c2)n1,9.914
15,CN(C)C1COC2(CCN(Cc3ccncc3)CC2)C1 (stereo unspecified),9.126
16,Cc1nc(CN(C)C2CCCN(c3ccccc3)C2)no1 (stereo unspecified),-1.27
17,CO[C@@H]1CCN(c2nnc(C)s2)C[C@@H]1Cc1cccc(C)c1.O=C(O)C(F)(F)F,41.6
18,Cc1cc(CS(=O)(=O)C(C)C(=O)N(C)c2ccccc2)on1 (stereo unspecified),-17.42
19,COc1ccccc1NC(=O)CC(C)NCCc1sc(C)nc1C (stereo unspecified),109.1
20,COCCNc1cc(-c2ccccc2C(N)=O)c2cc[nH]c2n1,26.26
21,Cc1cnn(CC2CCCN2C(=O)c2cccc(S(C)(=O)=O)c2)c1 (stereo unspecified),1.06
22,COc1cccc(N2CCN(Cc3cc(C)cc(F)c3)CC2=O)c1,45.53

row,Structure (SMILES),Percent Effect [%]
1,CCOCC(=O)N1CCCn2c(CN3CCOCC3)nnc2C1,18.04
2,Cn1cccc1C(=O)N1CC2(CCN(C(=O)c3cccnc3)C2)C1.O=C(O)C(F)(F)F,-3.792
3,O=C(CS(=O)(=O)Cc1cc(Cl)c2c(c1)OCO2)N1CCCCCC1,-3.371
4,CC(C)Cn1nc(-c2ccc(C(=O)O)cc2)cc1-c1ccc(F)cc1,92.09
5,CCOCC1CCN(C(=O)C(c2ccccc2F)N(C)C)CC1 (stereo unspecified),28.27
6,Cc1n[nH]c(C2CN(CC(=O)NCCC3=CCCCC3)CCO2)n1 (stereo unspecified),-4.775
7,CCCc1nc(NCCc2ccccc2)c2c(n1)c(C)nn2CC,98.38
8,COc1cccc(CN2CCC(c3nn(CCN)c4nccnc34)C2)c1 (stereo unspecified),-33.21
9,CC(=O)N1CCC(c2nccnc2-c2ccc(C(=O)O)cc2)CC1,-19.35
10,Cc1ccc(C(=O)N2CCOC(c3ncc(CN(C)C)[nH]3)C2)cc1F (stereo unspecified),14.93
11,COc1ccc(C(=O)N2CCOC(Cc3cccc(C(F)(F)F)c3)C2)o1 (stereo unspecified),107.3
12,COc1cc(NCc2ccncc2)c(-c2nn[nH]n2)cc1OC,96.19
13,N#Cc1ncn(CCC(=O)Nc2ccc(Cl)cc2F)n1,105.4
14,CCNC(=O)N1CCN(c2nc3ccccc3n2C)CC1,17.71
15,COCCNC(=O)CSCc1nc(O)c2cc(C(C)C)sc2n1,-18.87
16,O=c1c2ccccc2nc2n1CCN(Cc1cccs1)CC2,20.89
17,CC(C)=CCCC(C)(O)c1cc(C(N)=O)no1 (stereo unspecified),37.88
18,Cc1cc(C)n(CCNCc2cc(-c3ccc(Cl)cc3)c[nH]c2=O)n1,-2.359
